# Screens deposited in PubChem by several laboratories.
# NLRP3 yeast inh – NALP3 inflammasome inhibitors in reconstituted yeast, primary screen, luminescence, uHTS; Yeast reconstituted NLRP3/ASC/caspase-1, beta-gal luminescence, 24 h; inhibition, % at 10 µM; hit rate 0.39% among 330,000; AID 2825, 2010;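 active means inhibition of 50% or more; inactive means inhibition below 50%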;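 further: plate controls were induced DMSO wells for no effect and uninduced yeast grown without galactose for full effect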
# CR mimetic SO – reduction of superoxide in aged yeast, primary screen, HTS. AID 2690, 2010. hit rate 0.18% among 330,000. superoxide response (% of plate mean), % at 10 µM. S. cerevisiae aged cells, superoxide DHE fluorescence; hits give low values;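 active means superoxide response under a set limit, about three screen SD below normal, cut at about 65% in these data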;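 further: yeast aged for seven days with compound at 30 °C before DHE staining; 100% = average MFI of all compound-treated wells on the plate with controls excluded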
# NALP1 yeast inh – NALP1 inflammasome inhibitors in reconstituted yeast, colorimetric, S. cerevisiae, triplicate retest | hit rate 0.61% among 280,000 | inhibition, % at 10 µM | S. cerevisiae NALP1/ASC/caspase-1 growth, X-gal OD620, 72 h; in the data active means inhibition mostly above about 24%, no sharp cut-off; inactive means mostly below about 32%
# V-ATPase pH – regulators of yeast V-ATPase proton pumping, primary screen, pHLuorin cytosolic pH fluorescence | S. cerevisiae | response, % at 10 µM | hit rate 0.37% among 350,000 | AID 504577, 2011; in the data active means response mostly above about 7.3%, no sharp cut-off; inactive means mostly below about 5.4%; further: actives read high
# PERK inh – block of dimerizer-induced PERK translation repression, primary screen, PERK inhibitor project, CHO PERK-DD cells, SEAP luminescence, HTS; CHO PERK-DD fusion, SEAP luminescence translation reporter; AID 1416, 2008; inhibition, % at 5.6 µM; hit rate 0.17% among 220,000;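 active means inhibition above the mean inhibition of all tested compounds plus 3 SD, set separately per screening campaign, cut at about 2.9% in these data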;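 further: PERK kinase domain activated by AP20187 dimerizer at 100 nM; 0% = DMSO with dimerizer and 100% = rapamycin at 8.4 µM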
# Rce1 inh – yeast Rce1p protease inhibitors, primary screen, biochemical, fluorescence, cell-free homogeneous | CAAX prenyl protease 2 (Saccharomyces cerevisiae (strain ATCC 204508 / S288c)), Q03530 | hit rate 0.27% among 290,000 | calls only | yeast membranes, quenched prenylated peptide cleavage fluorescence;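 active means fall in fluorescence gain of 50% or more versus controls, with final raw signal at or below 3038400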;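 further: plate controls were neutral control wells for no effect and wells lacking membranes for full effect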
# Target sequence (Q03530 whole entry, looked up): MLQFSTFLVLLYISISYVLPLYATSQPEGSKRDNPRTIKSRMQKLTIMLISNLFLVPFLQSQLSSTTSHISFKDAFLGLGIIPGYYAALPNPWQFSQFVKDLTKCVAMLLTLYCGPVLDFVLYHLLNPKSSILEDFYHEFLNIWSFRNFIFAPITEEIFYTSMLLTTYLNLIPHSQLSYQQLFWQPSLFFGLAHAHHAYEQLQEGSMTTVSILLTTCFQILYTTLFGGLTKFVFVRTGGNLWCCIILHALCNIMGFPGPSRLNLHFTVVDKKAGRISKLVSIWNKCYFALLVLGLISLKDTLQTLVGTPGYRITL
# Superoxide pick – superoxide lowering in aged yeast cells, confirmation, cherry picked compounds; shares compounds with CR mimetic SO; S. cerevisiae aging, superoxide DHE fluorescence; hits give low values; superoxide response (% of plate), % at 10 µM; hit rate 1% among 850; AID 434994, 2010;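 active means superoxide signal below 65% of the plate average of sample wells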;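 further: cells aged with compound for 7 days at 30 degrees C before staining; 100% equals mean DHE fluorescence of all compound wells on the plate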
# DHE counter – DHE quenching or ROS scavenging interference in aged yeast, artefact control for yeast caloric restriction mimetic project, S. cerevisiae BY4741, flow cytometry | shares compounds with CR mimetic SO | DHE fluorescence; hits give low values | fluorescence response, % at 10 µM | 850 tested, under 10 active | AID 435000, 2010;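 active means fluorescence response below 15%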;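 further: percent of the mean fluorescence averaged over all compound wells on the plate; lower means stronger quenching of DHE signal or ROS scavenging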
# The depositor's hits bear a star; i = inactive; nt = no result shown. This is a sample that favours compounds with a hit; in the whole collection about 1.6% have one here.
SMILES,NLRP3 yeast inh,CR mimetic SO,NALP1 yeast inh,V-ATPase pH,PERK inh,Rce1 inh,Superoxide pick,DHE counter
COc1ccc(-n2ncc3c(NCC(C)C)ncnc32)cc1,32,78,1,3,0,i,117,106
Cc1ccc2cc(NC(=O)c3ccccc3C)ccc2n1,14,116,24,4,nt,i,nt,nt
CCOc1ccc(NS(=O)(=O)c2ccc(N)cc2)cc1,5,101,0,-3,2,i,98,90
COc1ccc(NC(=O)COC(=O)C2COc3ccccc3O2)cc1OC (stereo unspecified),nt,nt,nt,-1,nt,nt,nt,nt
CCOc1ccc(S(=O)(=O)N2CCCC2)cc1,27,112,12,-3,1,i,110,109
CCn1c(SCC(=O)Nc2ccc(C(=O)OC)cc2)nnc1-c1cccs1,-12,89,-1,-6,0,i,105,101
Cn1cccc1CN1CCC[C@]2(N[C@H](c3ccccc3)[C@@H]3C(=O)N(Cc4ccccc4)C(=O)[C@@H]32)C1=O,nt,nt,nt,0,nt,nt,nt,nt
Cc1nnsc1-c1c(C(=O)N2CCOCC2)c(C)nn1-c1ccc(Cl)cc1,9,46*,-4,1,1,i,98,87
O=C(COC(=O)c1cnc(Cl)c(Cl)c1)NC1CCCC1,nt,nt,nt,2,nt,nt,nt,nt
CCOc1ccc(C(=O)N2CCN(c3cccc(Cl)c3)CC2)cc1,8,115,-6,1,1,i,104,89
CN(Cc1ccccc1)C(=O)CCC1CCN(S(C)(=O)=O)CC1,14,65*,3,0,nt,i,127,110
COCCN(CC(=O)Nc1cccc(C)c1C)C(=O)/C=C/c1ccc2c(c1)OCCO2,nt,nt,nt,0,nt,nt,nt,nt
COc1ccc(CCC(=O)NCCOc2ccc(C)cc2)cc1,4,39*,20,0,nt,i,95,91
COc1ccc(C(=O)CN2C(=O)c3ccccc3C2=O)c(OC)c1,4,63*,13,0,nt,i,118,117
CCOc1ccc(S(=O)(=O)N2CCOCC2)cc1NC(=O)CCN1C(=O)NC2(CCCC2)C1=O,nt,nt,nt,0,nt,nt,nt,nt
COc1cccc(CN(C)CC(=O)NCc2ccc(F)cc2)c1OC,-2,39*,24,2,nt,i,106,88
CCN(CC)S(=O)(=O)c1ccc(N2CCCC2)c(NC(=O)Cc2ccccc2)c1,7,40*,nt,-1,0,i,110,108
CCCS(=O)(=O)Nc1ccc(Nc2c3ccccc3nc3ccccc23)c(OC)c1,nt,nt,nt,11,nt,nt,nt,nt
O=C(c1ccccc1Cl)N1CCN(Cc2ccc3c(c2)OCO3)CC1,8,99,11,-3,nt,i,nt,nt
COCC(C)Nc1ncnc2c1cnn2-c1ccc(Cl)cc1 (stereo unspecified),35,107,-9,-3,0,i,89,93
O=C(CN1CCN(c2ccccn2)CC1)Nc1cccc(Br)c1,28,102,31,-2,nt,i,92,102
Cc1nc(N2CCCCC2)[nH]c(=O)c1CN(C)N=O,nt,nt,nt,1,nt,nt,nt,nt
O=C(OCc1cn([C@H]2C[C@H](c3ccc(Cl)cc3)N(C(=O)c3cccs3)C[C@@H]2O)nn1)c1ccccc1,nt,nt,nt,1,nt,nt,nt,nt
CC(=O)CSc1nnc(-c2cnccn2)n1-c1ccccc1,nt,nt,29,2,0,i,nt,nt
N#CC(c1nc2ccccc2nc1N1CCCC1)S(=O)(=O)c1ccccc1 (stereo unspecified),27,63*,42,10,0,i,101,106
SMILES,NLRP3 yeast inh,CR mimetic SO,NALP1 yeast inh,V-ATPase pH,PERK inh,Rce1 inh,Superoxide pick,DHE counter
O=C(CCNC(=O)N1CC(=O)Nc2ccccc21)NCc1cccc(C(F)(F)F)c1,nt,nt,nt,3,nt,nt,nt,nt
COc1c(C)cc(S(=O)(=O)N2CCCC2)c(C)c1C,16,109,-2,-2,0,i,97,95
Cc1ccc(CN(CC(=O)NCCc2ccccc2)C(=O)CCCC(=O)Nc2cc(C)on2)cc1,12,64*,10,2,0,i,108,91
O=C(Nc1ccccc1)c1cccc(C(=O)Nc2ccccc2)n1,12,106,19,5,nt,i,nt,nt
CCNC(=S)NNC(=O)c1csc2c1CCCC2,0,58*,-21,2,0,i,88,103
O=C(Nc1nnc(-c2ccc(F)cc2)o1)c1ccc(S(=O)(=O)N2CCOCC2)cc1,-2,98,5,-3,nt,i,105,112
CCN1CCCC1CN(Cc1cc2ccc(C)cc2[nH]c1=O)C(=S)Nc1ccccc1OC (stereo unspecified),7,100,27,1,1,i,nt,nt
CCCOc1ccc(NC(=O)C2CC(=O)N3CCCN=C3S2)cc1 (stereo unspecified),7,65*,23,1,-1,i,95,107
Cc1[nH]n(-c2ccccc2)c(=O)c1C(c1cccc([N+](=O)[O-])c1)c1c(C)[nH]n(-c2ccccc2)c1=O,-33,94,5,4,1,i,nt,nt
COc1ccc(C(=O)N2CCN(c3cccc(Cl)c3)CC2)cc1,6,101,8,-3,0,i,98,108
O=C1C=CC(=O)N1c1ccc(O)cc1,2,93,-5,3,1,i,nt,nt
CNC(=O)[C@@]1(Cc2ccccc2)C=C[C@@H](C)N1C(=O)OC,17,103,nt,3,nt,i,nt,nt
O=C(COn1nnc2ccc(C(F)(F)F)cc21)Nc1nnc(-c2ccccc2)o1,-5,60*,24,1,1,i,98,111
CC(=O)[C@@]1(O)CCC2C3CC[C@H]4C[C@@H](O)CC[C@]4(C)C3CC[C@@]21C (stereo partly specified),47,105,nt,3,nt,nt,104,103
CCCNC(=O)c1ccc2c(=O)c(O)c(-c3ccc(Cl)c([N+](=O)[O-])c3)[nH]c2c1,8,64*,-21,-2,nt,i,80,96
Cc1ccc(OCCSc2nc3ccccc3n2CCC(=O)O)c(C(C)C)c1,nt,nt,nt,-2,nt,nt,nt,nt
CC(C)=NNc1nc2sc3c(c2c(=O)[nH]1)CC(C)(C)OC3,3,50*,2,3,0,i,95,92
O=C(CN1CCN(c2ccccn2)CC1)Nc1cc(F)ccc1F,6,107,2,0,nt,i,103,100
